Hits are enriched below; roughly 4.2% of the tested compounds scored in any of these assays.
FBA Mtb inh: inhibits M. tuberculosis FBA enzyme; P9WQA3; purified M. tuberculosis FBA, fluorescence read-out; inhibition, % at 1 µM; actives 2.3% (n = 360,000); AID 588726;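 further: 0% = vehicle and 100% = reference inhibitor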
GDH-TPI counter-1: inhibits GDH-TPI coupling enzymes, artifact for Mtb FBA screen; GDH-TPI coupled enzyme counterscreen, NADH absorbance; inhibition, % at 4.8 µM; actives 1.2% (n = 360,000); in the data active means inhibition above about 30%;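 further: 0% = DMSO wells and 100% = wells lacking the enzyme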
CCHF vOTU inh: blocks the CCHF virus ovarian tumor domain protease; CCHFV vOTU protease, Pep-AMC fluorescence; inhibition, % at 11.5 µM; actives 0.55% (n = 370,000); AID 651958; in the data active means inhibition above about 30%; further: 0% = vehicle wells with enzyme and 100% = no enzyme wells
RecA splice inh: blocks M. tuberculosis RecA intein splicing | cell-free RecA intein splicing, fluorescence | actives 0.75% (n = 290,000) | inhibition, % (no concentration beside the values) | P9WHJ3; in the data active means inhibition above about 30%;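 further: 0% = vehicle wells and 100% = reference inhibitor control wells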
Target sequence (P9WHJ3 whole entry, looked up, canonical isoform): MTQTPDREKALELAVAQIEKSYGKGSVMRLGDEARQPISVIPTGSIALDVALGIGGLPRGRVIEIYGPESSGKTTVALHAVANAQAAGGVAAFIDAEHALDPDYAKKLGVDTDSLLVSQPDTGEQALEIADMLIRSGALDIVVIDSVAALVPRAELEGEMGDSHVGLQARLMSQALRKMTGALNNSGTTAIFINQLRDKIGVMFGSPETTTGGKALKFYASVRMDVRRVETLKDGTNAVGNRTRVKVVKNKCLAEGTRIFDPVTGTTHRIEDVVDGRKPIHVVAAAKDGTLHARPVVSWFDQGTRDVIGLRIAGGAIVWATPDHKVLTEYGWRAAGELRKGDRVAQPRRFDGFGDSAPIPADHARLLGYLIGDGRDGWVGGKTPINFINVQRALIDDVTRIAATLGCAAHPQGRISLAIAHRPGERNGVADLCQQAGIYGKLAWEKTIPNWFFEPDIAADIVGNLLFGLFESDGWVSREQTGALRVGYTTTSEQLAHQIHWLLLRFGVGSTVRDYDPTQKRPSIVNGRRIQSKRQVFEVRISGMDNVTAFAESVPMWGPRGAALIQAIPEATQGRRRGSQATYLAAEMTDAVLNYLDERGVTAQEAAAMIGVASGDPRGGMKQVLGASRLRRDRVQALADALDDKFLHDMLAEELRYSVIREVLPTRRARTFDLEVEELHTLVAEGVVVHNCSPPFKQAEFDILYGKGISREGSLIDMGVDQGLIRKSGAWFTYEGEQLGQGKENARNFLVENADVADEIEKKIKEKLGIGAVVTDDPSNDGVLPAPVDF
Mtb FBA inh conf: confirmation of M. tuberculosis fructose-bisphosphate aldolase inhibitors; inhibition, % at 1 µM; purified M. tuberculosis FBA, fluorescence read-out; actives 78% (n = 5,600); shares compounds with FBA Mtb inh;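 further: 0% = vehicle wells and 100% = reference inhibitor wells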
GDH-TPI counter-2: GDH-TPI inhibition counter-screen for FBA inhibitors; shares compounds with FBA Mtb inh; GDH-TPI coupled enzyme counterscreen, fluorescence; inhibition, % at 1 µM; actives 81% (n = 5,600); in the data active means inhibition above about 10%
* marks the source's active call; other numbers are inactive results; / = not tested or not shown; + = active, no number. Unless noted, no stated cut-off is given here; in the data, active means inhibition above about 27%; inactive means the rest.

SMILES	FBA Mtb inh	GDH-TPI counter-1	CCHF vOTU inh	RecA splice inh	Mtb FBA inh conf	GDH-TPI counter-2
C/C(=N\NC(=O)c1ccc(O)cc1)c1ccc(NC(=O)Cc2ccccc2)cc1	0	4	12	-2	/	/
CCCCn1cc(C(=O)c2cc(Br)ccc2O)cc(C#N)c1=O	4	9	12	1	/	/
Cc1cccc(C2Nc3ccccc3C(=O)N2c2ccccc2)n1 (centres undefined)	61*	-2	-84	-4	47*	46*
COc1ccc(C2Nc3ccccc3C(=O)N2NS(C)(=O)=O)cc1 (centres undefined)	27*	7	-51	-11	105*	108*
C#CCOc1ccc(C2C3=C(CCCC3=O)N(CC(=O)O)C3=C2C(=O)CCC3)cc1Br	91*	3	-168	-451	153*	131*
O=C(Cc1cc(=O)oc2cc(O)ccc12)N[C@@H](Cc1c[nH]c2ccccc12)C(=O)O	37*	18	-60	-19	+	161*
CC(C)N1CCN(C2CSCCSC2)CC1CCO (centres undefined)	52*	12	10	2	+	+
Fc1ccc2cc(C3=CCCCC3)ncc2c1	/	/	-3	/	/	/
COc1cc2cc(C(=O)O)[nH]c2c(OC)c1OC	35*	-12	-6	1	112*	74*
COc1ccc2oc(C(=O)NC(C)c3ccccn3)c(C)c2c1 (centres undefined)	33*	3	3	/	94*	83*
Cc1nc2ccc(NC(=O)c3cccnc3)cc2s1	0	1	5	/	/	/
CC1CCN(C(=O)COC(=O)c2cc(Cl)cc(Cl)c2N)CC1	81*	-2	-103	-1	110*	90*
CCOc1ccc(CCNC(=O)CN(C)S(=O)(=O)c2cccs2)cc1OCC	0	8	-9	-1	/	/
Cc1ccccc1OC1CCN(C(=O)c2cc(COc3ccccc3)on2)CC1	2	-9	9	/	/	/
Cc1cc2nc(-c3ccc(SCC(=O)N4CCN(C(=O)c5ccco5)CC4)nc3)[nH]c2cc1C	35*	48*	-17	4	44*	27*
COc1ccc2[nH]cc(CCNS(=O)(=O)c3ccc(C)cc3)c2c1	-3	1	-13	1	/	/
Cc1cc(=O)oc2cc(NC(=O)c3ccnn3C)ccc12	32*	9	/	-1	+	+
Cc1cccn2c(=O)c(C=NCCO)c(NCc3ccco3)nc12	39*	25	5	-1	+	+
COc1ccc2oc(-c3ccncc3)cc(=O)c2c1	30*	5	-17	/	+	+
O=C1Nc2ccccc2O/C1=C\c1ccccc1	30*	16	-29	-3	160*	102*
Cc1cccc(C)c1C(O)c1ncc(-c2cccc3ccccc23)[nH]1 (centres undefined)	56*	9	-10	/	5	-1
CCOC1CCCc2oc(-c3ccc(N(C)C)cc3)c(C(=O)OC)c21 (centres undefined)	/	/	-25	/	/	/
CN(C)/C=N/NC(=O)c1ccccc1	-6	-7	9	-1	/	/
OCCNc1nc(-c2ccccc2)c2ccccc2n1	52*	17	-30	-18	171*	148*
Fc1ccc(-c2cc3nc(-c4ccccc4)cc(N4CCN(CCN5CCOCC5)CC4)n3n2)cc1	49*	11	-29	0	90*	72*
SMILES	FBA Mtb inh	GDH-TPI counter-1	CCHF vOTU inh	RecA splice inh	Mtb FBA inh conf	GDH-TPI counter-2
CCOc1ccc(NC(=O)CN(C)Cc2ccc3c(c2)OCO3)cc1S(=O)(=O)N1CCCC1	-2	0	5	/	/	/
CCCCOC(=O)Nc1ccc2c(C)cc(=O)oc2c1	84*	17	-83	0	7	2
CN(C)CCCNC(=O)c1cc2c3ccccc3n(C)c2s1	7	18	-8	-1	/	/
COc1ccc(CC(=O)Nc2ccc3c(c2)C(=O)N(CCC(=O)O)C3=O)cc1	-1	2	8	1	/	/
COC(=O)Nc1c(-c2ccccc2)nc2ccc(C)cn12	65*	3	-21	2	120*	116*
COc1ccccc1-c1cc2nc(-c3ccccc3)cc(N3CCN(C(=O)c4ccoc4)CC3)n2n1	55*	12	-45	/	4	1
COc1cccc2sc(Nc3nnc(-c4ccc(F)cc4)o3)nc12	49*	40*	6	-12	+	+
CCOC(=O)Cc1nc(N2CCN(CCN)CC2)c2c(C)c(C(=O)OCC)sc2n1	/	/	-21	/	/	/
CCC(CC)CC1CN2CCc3cc(OC)c(OC)cc3C2CC1(O)CC (centres undefined)	18	12	-21	/	/	/
CCOC(=O)C1=C(C)NC(C)=C(C(=O)OCC)C1c1nc2ccccc2[nH]1	/	/	3	1	/	/
Cc1ccc(NC(=O)CSCC(=O)N(C)CC(=O)Nc2cccc3ccccc23)cc1	1	2	-1	2	/	/
Cc1ccc(C2N(C)C(=O)c3ccccc3N2C)cc1 (centres undefined)	52*	9	-72	-1	+	+
Cc1cc(OCC(=O)N2CCC(C(=O)O)CC2)c2c3c(c(=O)oc2c1)CCCC3	77*	6	-23	/	131*	82*
CN(C)c1ccc(S(=O)(=O)N2CCCCC2)cc1NC(=O)C1=NN(c2ccccc2)C(=O)CC1	-2	0	0	0	/	/
COc1cccc(NC(=O)CN(C)C(=O)c2cc(-c3ccco3)nc3ccccc23)c1	69*	14	-104	2	3	0
COc1ccccc1C(=O)NCCCNc1nc2cc(C)cc(C)c2cc1C#N	42*	-4	3	/	+	146*
COC(=O)[C@@]12C[C@@H](CC(=O)N3CCCC3)C(=O)N(CCc3ccc(OC)c(OC)c3)C1=CCC(C)(C)C2	/	/	3	/	/	/
O=C(c1ccccc1)N1CCN(c2ccc([N+](=O)[O-])c(NCc3cccnc3)c2)CC1	-21	13	12	9	/	/
CCOc1ccc(CCN2C(=S)N([C@@H](CC(C)C)CN3CCCC3CN3C(=S)NC[C@@H]3CC(C)C)C[C@@H]2CC(C)C)cc1 (some centres undefined)	-1	8	2	/	/	/
O=C(NC1CCS(=O)(=O)C1)c1ccc(-c2ccc(Br)cc2)o1 (centres undefined)	42*	2	-7	1	25	17*
COC(/C(=N/O)c1ccc(Cl)cc1)c1ccccc1 (centres undefined)	1	-3	7	5	/	/
COc1ccc2nc(-c3ccc(F)cc3)sc2c1	98*	9	-3	5	+	+
c1ccc(N2CC3CCc4ccccc4C3=N2)cc1 (centres undefined)	58*	5	-18	/	46*	31*
